Rows were chosen to be rich in hits. Some 3.5% of all compounds tested hit in one or more screens of this group.
GPR151 activ – activators of human GPR151 | AID 1508602 | PathHunter beta-arrestin GPR151 cells, luminescence | 650,000 tested, 1% active | Q8TDV0 | activation, % at 11.2 µM; in the data active = activation above about 4.9%;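 also: 0% = median of compound wells and 100% = cells with positive control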
Target sequence (Q8TDV0 whole entry, looked up): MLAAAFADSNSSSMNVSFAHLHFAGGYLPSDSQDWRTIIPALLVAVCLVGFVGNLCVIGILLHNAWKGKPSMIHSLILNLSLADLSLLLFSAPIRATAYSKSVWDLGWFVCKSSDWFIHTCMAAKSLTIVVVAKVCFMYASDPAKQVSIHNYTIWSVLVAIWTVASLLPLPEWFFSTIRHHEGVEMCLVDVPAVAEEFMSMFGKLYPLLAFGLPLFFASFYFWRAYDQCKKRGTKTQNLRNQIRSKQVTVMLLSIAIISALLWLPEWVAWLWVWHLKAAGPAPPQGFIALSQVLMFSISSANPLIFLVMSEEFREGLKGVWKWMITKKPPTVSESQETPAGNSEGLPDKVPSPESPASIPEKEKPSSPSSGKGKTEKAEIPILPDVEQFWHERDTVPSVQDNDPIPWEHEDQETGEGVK
MITF primary – human MITF inhibition, primary screen; O75030; AlphaScreen MITF homodimerization, bead proximity signal; inhibition, % at 2.6 µM; AID 1259374; 650,000 tested, 0.91% active; in the data active = inhibition above about 50%;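 also: 0% = vehicle wells with protein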
TEAD-YAP block – TEAD-YAP interaction inhibition; inhibition, % at 9.12 µM; AID 1259422; HEK-TIYL cells, TEAD-Gal4/YAP UAS-luciferase luminescence; 640,000 tested, 1.4% active; in the data active = inhibition above about 32%;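 also: 0% = median of test compound wells and 100% = reference inhibitor wells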
FBW7 act – activators of human E3 ligase FBW7 | Q969H0 | AlphaScreen FBW7–phospho-cyclin E peptide binding, activator screen | normalized activity (activation), % at 26.1 µM | 650,000 tested, 0.13% active; in the data active = normalized activity above about 1.9%;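 also: purified mutant Fbw7 with reduced substrate affinity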
GPR151 confirm – human GPR151 activation, confirmation screen. shares compounds with GPR151 activ. activation, % at 11.2 µM. AID 1508609. GPR151 PathHunter beta-arrestin cells, luminescence, 90 min; % of EA-reagent control over plate median. 6,700 tested, under 10 active;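 active = mean percent activation across replicates above the confirmation screen cutoff of 4.91%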
GPR119 counter – activates human GPR119 in a GPR151 counter-screen. shares compounds with GPR151 activ. GPR119 PathHunter beta-arrestin cells, luminescence, 90 min; 0 = compound-well median, 100 = enzyme-acceptor control. activation, % at 11.2 µM. 6,700 tested, 0.3% active;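 active = mean percent activation in the counterscreen above 29.09%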;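 also: counterscreen on off-target GPR119 to flag nonselective hits from the GPR151 activator screen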
Starred values were filed as active, the others as inactive; · = no result given.

SMILES | GPR151 activ | MITF primary | TEAD-YAP block | FBW7 act | GPR151 confirm | GPR119 counter
CC(C)(C)c1ccc(C(=O)NC(=S)Nc2ccc(S(N)(=O)=O)cc2)cc1 | -0.4 | 11.1 | -5.1 | 0.2 | · | ·
COc1ccc([N+](=O)[O-])cc1NC(=O)/C=C/c1ccc(F)cc1 | 8.8* | 12.0 | 19.2 | 0.5 | -0.2 | -15.3
Cc1nn(-c2ccccn2)c2c1C(=O)CC(C)(C)C2Br (stereo not drawn) | 5.8* | 16.0 | 3.5 | 0.0 | -1.4 | -8.4
CCCCCOC(=O)Nc1ccc(S(=O)(=O)Nc2ccc([N+](=O)[O-])cc2)cc1 | -0.8 | 42.1 | 2.1 | 0.4 | · | ·
CCCCC[C@H](O)/C=C/[C@H]1C=CC(=O)[C@H]1C/C=C\CCCC(=O)O | 5.8* | 1.7 | · | · | 0.8 | 9.3
Cn1nnnc1SCc1csc(-c2ccccc2)n1 | 1.7 | 6.9 | -38.4 | -0.2 | · | ·
CC(=O)Nc1ccc(NC(=O)c2cccc(-c3ccc(C(N)=O)cc3)n2)cc1 | 12.6* | 5.2 | 5.2 | -0.2 | 0.3 | -6.4
CN(CC1CCOCC1)c1nc2nonc2nc1NCc1cccs1 | 0.8 | 9.2 | -10.1 | 0.2 | · | ·
COc1ccc(C(C)C)cc1S(=O)(=O)NCCc1ccccc1 | -0.9 | 5.6 | 3.7 | 0.6 | · | ·
CCOC(=O)CCCN1C(=O)S/C(=C/c2ccccc2)C1=S | 0.4 | 16.8 | -0.6 | -0.1 | · | ·
CCc1ccc(-n2c(C)nc3cc(C(=O)NCCc4ccc(OC)c(OC)c4)ccc32)cc1 | 5.1* | -4.8 | 8.5 | 0.0 | -0.6 | -9.8
CCCN(CCC)CCCn1cnc2c([nH]c3ccc(OC)cc32)c1=O | 5.1* | -4.2 | -1.4 | -0.2 | 0.3 | 4.9
O=C(CSc1nc2[nH]ncc2c(=O)n1-c1ccc(Br)cc1)Nc1ccccc1C(F)(F)F | 2.4 | 1.8 | -3.3 | -0.1 | · | ·
C/C(=N\Nc1nc2ccccc2[nH]1)c1cccnc1 | 0.9 | -4.3 | -16.6 | -0.1 | · | ·
CCOC(=O)CC(=O)CSc1nc2c(sc(=S)n2-c2cccc(OC)c2)c(=O)n1-c1ccc(F)cc1 | 1.1 | 4.0 | -7.7 | 0.1 | · | ·
CCOc1cc(C(=O)Nc2cccc(-c3nc4ncccc4o3)c2)cc(OCC)c1OCC | -0.4 | 10.3 | -9.7 | 0.1 | · | ·
CCN(CC)C(=O)C1CCCN(c2ccc([N+](=O)[O-])cc2[N+](=O)[O-])C1 (stereo not drawn) | 0.7 | -4.4 | 8.7 | 0.0 | · | ·
CCOC(=O)C1=C(C)Nc2nnnn2C1c1ccc(OC)c(OC)c1 (stereo not drawn) | -0.1 | -2.4 | 0.4 | -0.1 | · | ·
Cc1ccc2[nH]c(=O)c(CN(CCO)C(=O)c3cccc(Cl)c3)cc2c1 | -0.6 | 5.1 | -6.3 | 0.2 | · | ·
O=C1N[C@H](Cc2ccc(O)cc2)C(=O)N2CCN(Cc3ccc(Cl)s3)C[C@H]12 | -0.5 | 3.1 | -4.0 | 0.0 | · | ·
COc1ccc2c(c1)O[C@H](c1ccc3c(c1)OCO3)C(OC(=O)N[C@H]1CCCc3ccccc31)C2=O (stereo partly drawn) | 5.3* | -20.6 | · | 0.1 | 0.1 | 4.5
Cn1c(=O)c2c(nc(NCCO)n2Cc2ccccc2F)n(C)c1=O | 16.0* | 22.3 | 25.5 | 0.1 | -0.6 | 5.5
OC(COc1ccccc1)CN1CCN(Cc2ccc3c(c2)OCO3)CC1 (stereo not drawn) | 8.4* | 15.1 | 7.8 | 0.1 | -1.0 | -8.5
O=C(NNS(=O)(=O)c1ccc(Br)cc1)c1ccccc1 | 5.4* | 7.2 | 5.6 | 0.9 | -0.2 | -8.0
Cc1cc(=O)[nH]c(SCC(=O)Nc2ccc(Br)cc2F)n1 | 0.6 | -18.0 | 15.0 | 0.1 | · | ·
SMILES | GPR151 activ | MITF primary | TEAD-YAP block | FBW7 act | GPR151 confirm | GPR119 counter
COc1ccc(C2=NS(=O)(=O)N(C)C(C(=O)N(C)C3CCCCC3)=C2)cc1 | 11.2* | -9.4 | 0.5 | -0.1 | -0.8 | -7.8
O=[N+]([O-])c1cccc(-c2nnc(-c3cccc(S(=O)(=O)N4CCOCC4)c3)o2)c1 | -0.8 | 2.1 | -4.2 | -0.1 | · | ·
COc1ccc(/C=C/c2nc(-c3cccnc3)no2)cc1OC | 8.7* | -1.8 | -65.9 | 0.2 | -0.1 | -14.9
COc1ccc(O)c(/C=N/NC(=O)c2ccncc2)c1 | 0.8 | 20.2 | 24.4 | -0.7 | · | ·
O=C(COC(=O)CCN1C(=O)c2cccc([N+](=O)[O-])c2C1=O)NCC(F)(F)F | 6.0* | 3.0 | -3.8 | 0.7 | 0.2 | 3.9
CCOCCCNC(=O)C(NC(=O)c1ccc(=O)[nH]c1)c1ccccc1 (stereo not drawn) | 5.0* | 3.1 | -5.6 | -0.1 | 0.6 | 16.2
O=c1c2ccccc2c2ccccc2c(=O)n1-c1ccc(OC(F)(F)F)cc1 | 5.1* | 10.1 | 5.7 | -0.1 | -0.5 | -9.8
Cn1c(Nc2nc(Nc3ccc4c(c3)OCO4)c3ncn(C4CCCCC4)c3n2)nc2ccccc21 | -0.4 | 10.0 | -30.0 | 0.1 | · | ·
COc1cccc(OC)c1C(=O)N(Cc1nc(-c2ccc(C)cc2)no1)C(C)C | 9.7* | -7.4 | 14.4 | -0.2 | -0.1 | -14.6
CCCN(Cc1cccs1)C(=O)NCc1ccccc1 | 8.1* | 5.5 | -4.9 | 0.2 | 0.0 | -11.8
N=C1/C(=C\c2ccc(SCc3ccco3)o2)C(=O)N=C2SC(N3CCCC3)=NN12 | -0.6 | 17.7 | 1.4 | 0.0 | · | ·
CCOC(=O)N1CCC(NC(=O)Cn2ncc3c(=O)oc4ccccc4c32)CC1 | 0.6 | 1.2 | 2.1 | 0.1 | · | ·
COc1ccc(/C=N/NC(=O)c2cc(C)[nH]n2)cc1Br | 0.8 | 4.4 | -3.9 | 0.0 | · | ·
CN(C)c1cccc(C(=O)OCC(=O)c2cc3ccccc3o2)c1 | 5.2* | 7.8 | 18.3 | 0.2 | -1.1 | -4.8
COc1ccccc1/C=N\NC(=O)CNc1ccc(C)cc1 | 0.1 | 6.6 | 1.1 | 0.1 | · | ·
Cc1ccc(Cn2ccnc2SCC(=O)Nc2ccccc2F)cc1 | 8.6* | -1.5 | 5.0 | -0.1 | -0.4 | -9.0
CCOc1ccccc1N/C(SCc1cccc([N+](=O)[O-])c1)=C(/C#N)C(=O)NCc1cccs1 | 0.3 | 9.5 | -4.6 | -0.2 | · | ·
Cc1ccc(S(=O)(=O)N2CCCCC2CCNC(=O)C(=O)Nc2ccc(F)cc2)cc1 (stereo not drawn) | 0.4 | -19.1 | 2.5 | 0.0 | · | ·
O=C(Cn1c(=O)oc2ccccc21)NCc1ccco1 | 5.3* | 17.2 | 3.2 | 0.0 | -1.1 | -0.4
COc1ccc(CNS(=O)(=O)c2cc(Cl)c(C)cc2OC)cc1 | -0.2 | 13.6 | 1.6 | 0.7 | · | ·
O=C(NCc1ccc2c(c1)OCO2)C1CC2CCCN2C12C(=O)Nc1ccccc12 (stereo not drawn) | 5.1* | -7.6 | 3.5 | -0.1 | 0.4 | 2.9
O=C1CCc2cc(S(=O)(=O)N3CCC4(CC3)OCCO4)cc3c2N1CC3 | 1.9 | 1.8 | -0.6 | 0.6 | · | ·
O=C(Nc1ccc(F)cc1F)C(=O)N1CCCCC1 | 7.1* | -9.7 | -33.4 | 0.3 | 1.0 | 2.5
CCc1nnc(NS(=O)(=O)c2ccc(NC(=O)CN3C(=O)c4ccccc4C3=O)cc2)s1 | 7.4* | -5.1 | 2.0 | -0.1 | 0.7 | 13.9
